Screens from PubChem.
Abeta rescue – compounds reversing amyloid beta toxicity in yeast; Potency, µM (doses to about 46.1 µM), hits mostly activators; yeast expressing A-beta42, growth rescue, OD600, 48 h; response scale: 0% DMSO, 100% iron-clioquinol control; AID 1347071; actives 0.063% (n = 410,000); further: nearly all actives have a fitted effect of over 55% in size
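Growth rescue measured by 600 nm absorbance after 48 h yeast culture at 30 C with compound. Values normalized between DMSO and an equimolar ferric chloride plus clioquinol control.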
Mito fusion act – blocks mitochondrial division or promotes mitochondrial fusion; Potency, µM (top dose mostly 46.1 µM), for inactives: at the highest dose growth rescue (activation), most hits filed as activators; AID 485298; actives 0.23% (n = 320,000); S. cerevisiae fusion-defective mutant growth rescue, CellTiterGlo 48 h; further: % of control where 0% means no effect; nearly all actives have a fitted effect of over 45% in size
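Read-out: ATP-based luminescence (CellTiterGlo, 10 min ambient) reporting growth of fusion-defective ts yeast after 48 hours at 37C on glycerol/ethanol YPEG medium in the presence of compound.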
FUS suppressor – suppressors of FUS proteinopathy in yeast; S. cerevisiae FUS-expressing, growth rescue, OD600, 24 h; Potency, µM (doses to about 76.6 µM), usual class: activators; actives 0.24% (n = 390,000); AID 1347120;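 further: plate controls were DMSO vehicle for no effect and reference control for full effect; nearly all actives have a fitted effect of over 55% in size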
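Cultures pregrown in 2.5% raffinose medium are shifted to minimal medium containing 2% galactose to express toxic FUS. Compounds are tested at several concentrations. After 24hr at 30C, growth is quantified at 600 nm absorbance.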
TDP-43 yeast inh – rescues yeast growth from TDP-43 toxicity; TDP-43 expressing yeast growth rescue, BacTiter-Glo, 24 h; Potency, µM (highest dose often 46.1 µM), for the others: at the highest dose growth rescue (activation), most hits filed as activators; actives 1.8% (n = 410,000); further: % of control where 0% means no effect; nearly all actives have a fitted effect of over 50% in size
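Readout is BacTiter-Glo luminescence of cell growth, so inhibitors register as activators. TDP-43-expressing yeast at OD600=0.02 in galactose medium, after raffinose pregrowth to mid-log, were incubated with compound for 24 hr at 30 deg C.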
aSyn rescue – alpha-synuclein toxicity inhibition in yeast; actives 0.14% (n = 370,000); Potency, µM (doses to about 46.1 µM), for inactives: at the top dose growth rescue (activation), hits mostly activators; AID 652106; Yeast expressing alpha-synuclein, growth rescue, BacTiter-Glo, 24 h; further: % of control where 0% means no effect; nearly all actives have a fitted effect of over 65% in size
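Rescue of yeast growth: cells expressing toxic alpha-synuclein, induced in galactose at OD600 0.02, incubated with compound 24 h at 30 C. ATP luminescence quantified growth; inhibitors of toxicity appear as activators.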
* hit, by the source's call; i = inactive; ? = inconclusive; / = not tested or not shown; [ ] = dose if it differs, or a comment. Hits are enriched below; roughly 2.2% of the tested compounds scored in any of these assays. The call rests on the fitted dose curve; in most records, active means well fitted curve in the direction sought with a large enough effect; inconclusive means small, poorly fitted or top-dose-only effect, or another doubt; inactive means no such curve, though single readings can be large; an effect the other way counts as inactive or inconclusive. Potency means the concentration at half of the fitted maximal effect.

SMILES	Abeta rescue	Mito fusion act	FUS suppressor	TDP-43 yeast inh	aSyn rescue
CCOC(=O)C(C)Sc1ccc2nnc(-c3ccc(OCC)cc3)n2n1 (configuration not stated)	/	/	/	/	2%
Cc1ccc2nc(-c3cccc(Br)c3)c(Cc3cccc(Cl)c3)n2c1	i	/	i	35µM*	1%
Cc1cccc(Nc2ncnc3onc(-c4ccc(F)cc4)c23)c1C	i	17%	?	14µM*	-1%
CC(C)c1nc2scc(-c3ccc(Cl)cc3)c2c(=O)n1N	i	11%	i	14µM*	14%
CSc1ccc(Cn2c(C)c(C(=O)NCc3ccc(Cl)c(Cl)c3)sc2=O)cc1	?	/	?	12%	1%
C=CCn1c(N)c(C(=O)Nc2ccc(C)c(C)c2)c2nc3ccccc3nc21	i	1%	i	17%	7%
CCOc1ccc(NCc2cccn2-c2nnc(N3CCC(C(=O)NCCc4ccc(OC)c(OC)c4)CC3)s2)cc1	i	/	25µM*	-6%	/
O=C(CCl)Nc1ccccc1Sc1ccccc1	i	-5%	i	?	-1%
Clc1ccc(-c2nc3ccc(Cl)cn3c2Cc2ccccc2)cc1	i	/	i	20µM*	25%
CCc1nnc(NC(=O)CSc2nnc(-c3ccco3)n2CCOC)s1	i	5.6µM*	i	-8%	1%
CSc1ccc(-c2cc3c(c4c2ccn4C)C2CCC3O2)cc1 (configuration not stated)	i	/	i	25µM*	?
Fc1ccc(CSc2nnc(-c3ccncc3)o2)cc1	i	1%	i	13µM*	0%
C=CC[C@@H](CC(=O)N[C@H](CO)Cc1ccccc1)C(=O)N[C@H](COC(=O)[C@@H](CC=C)Cc1ccc(F)cc1)C(C)(C)C	i	/	16µM*	17%	-10%
CCOC(=O)C1C(=O)C=C(c2ccc(Br)cc2)CC1c1ccco1 (configuration not stated)	i	4%	i	25µM*	4%
O=C(c1ccc2c(c1)OCCO2)C1CCN(C(=O)c2ccc(F)c(F)c2)CC1	i	6%	i	11µM*	2%
CC1N=C2c3ccccc3N=C(SCC(=O)NCc3ccc(Cl)cc3)N2C1=O (configuration not stated)	i	/	i	13%	/
CNC(=O)c1cccnc1Nc1cccc(C(F)(F)F)c1	i	?	i	18µM*	-15%
COc1ccc(N2CCN(C(=O)c3ccc4c(c3)N(Cc3cc(C)ccc3C)C(=O)c3ccccc3S4=O)CC2)cc1 (configuration not stated)	i	/	i	23%	/
O=S(=O)(NCCc1csc2nc(-c3ccc(F)cc3)nn12)c1ccc(Oc2ccccc2)cc1	i	/	i	17%	/
CNC(=O)c1cc2c(ccc3ccccc32)o1	i	9%	i	?	11µM*
Cc1ncsc1CCOC(=O)C12CC3CC(CC(C3)C1)C2	i	-1%	i	20µM*	-6%
Cc1ccc(Cc2c(-c3ccco3)nc3c4ccccc4ccn23)cc1	i	/	i	0%	13µM*
O=C(Nc1ccccc1N1CCCCC1)c1ccc([N+](=O)[O-])o1	i	5.6µM*	i	16%	-9%
CCOc1ccc(CC(=O)NCCc2sc(-c3cccc(F)c3)nc2C)cc1	i	/	i	?	/
Cc1cc(N2CCN(C(=O)c3cccs3)CC2)c(F)cc1[N+](=O)[O-]	i	21%	i	13µM*	7%
COc1cc(-c2cc3nc(NC4CCCCC4)ccn3n2)cc(OC)c1OC	i	/	i	35µM*	1%
Cc1cccc(Sc2ccc([N+](=O)[O-])cn2)c1	i	13%	i	11µM*	1%
Cc1sc2ncnc(N3CCC(C(=O)N4CC(C)SC4=Nc4ccc(Cl)cc4)CC3)c2c1C (configuration not stated)	i	/	i	11%	2%
COc1ccc2c(c1)OC[C@H]1[C@H]2N2C(=O)c3ccc(C)cc3NC(=O)[C@@]2(C)[C@H]1c1ccccc1	i	/	?	1%	-1%
O=C(C1=C[C@@H]2[C@H]3C(=O)N(c4cccc(Cl)c4)C(=O)[C@H]3[C@@H](C(=O)c3ccc(Cl)cc3)N2C=C1)c1ccccc1	i	-2%	i	-14%[0.397 µM]	-6%
